Test results from the supplement of paper PMC10127200.
Counter-ions that a name gives are not always drawn.

test system: HEPG2; assay: Euclidean distance of Cell Painting phenotypic profile (signed KS, 77 features) to DMSO centroid (dimensionless distance); 5 or 10 uM (library dependent); higher = stronger phenotypic change vs DMSO (phenoactivity); settings: 48 h
In short: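 Five cancer lines and a healthy fibroblast line received library compounds at 10 or 5 uM (library-dependent, 0.1% DMSO final) for 48 h. Stained cells were imaged confocally at 20X (9 fields/well). Harmony extracted 77 features, each scored as a signed Kolmogorov-Smirnov statistic against same-plate vehicle wells. Profiles were plate-position corrected, correlation-weighted and replicate-averaged at the top dose. Phenoactivity is the Euclidean distance from each profile to the median vehicle profile.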

Which Euclidean distance does the source give for `CCOC(=O)Nc1cc(-c2ccc(C)c(NS(C)(=O)=O)c2)nn2c(C)nnc12` [Bromosporine] here?
Its Euclidean distance is 1.13.

Which Euclidean distance does the source give for `CC(C)c1nc(CN(C)C(=O)N[C@@H](CCN2CCOCC2)C(=O)N[C@H](CC[C@H](Cc2ccccc2)NC(=O)OCc2cncs2)Cc2ccccc2)cs1` [Cobicistat (GS-9350)] here?
Its Euclidean distance is 1.23.

Which Euclidean distance does the source give for `C=C[C@](C)(O)CC[C@@H]1[C@@]2(C)CCCC(C)(C)[C@@H]2CC[C@@]1(C)O` [Sclareol] here?
The Euclidean distance was 0.546.

With `CCCC1O[C@@H]2C[C@H]3[C@@H]4CCC5=CC(=O)C=C[C@]5(C)[C@H]4[C@@H](O)C[C@]3(C)[C@]2(C(=O)CO)O1` (some centres undefined) [Budesonide] as the compound, how does the Euclidean distance read?
The Euclidean distance was 2.09.

`CO/N=C(\C(=O)N[C@@H]1C(=O)N2C(C(=O)O)=C(COC(C)=O)CS[C@H]12)c1csc(N)n1` [Cefotaxime sodium] was tested. Which Euclidean distance did it give?
Its Euclidean distance is 0.409.

Which Euclidean distance does the source give for `O=C(O)Cc1ccccc1Nc1c(Cl)cccc1Cl` [Diclofenac Diethylamine] here?
Its Euclidean distance is 0.397.

`Cc1cc(C(=O)NOCCO)c(Nc2ccc(I)cc2F)n(C)c1=O` was tested. Which Euclidean distance did it give?
The Euclidean distance was 1.48.

`CCCCc1ncc(/C=C(\Cc2cccs2)C(=O)O)n1Cc1ccc(C(=O)O)cc1` [Eprosartan Mesylate] was tested. Which Euclidean distance did it give?
The Euclidean distance was 1.3.

`Cn1nc(C(C)(C)C)cc1C(=O)N[C@@H](Cc1cccc(Cl)c1)C(=O)NCC#N` [Cathepsin Inhibitor 1] was tested. Which Euclidean distance did it give?
Its Euclidean distance is 1.43.

Which Euclidean distance does the source give for `C/C=C\c1ccc(O)c(OC)c1` [Isoeugenol] here?
The Euclidean distance was 0.417.

How did the Euclidean distance turn out when `Cc1cc(N2CCN([C@@H]3CN[C@H](C(=O)N4CCSC4)C3)CC2)n(-c2ccccc2)n1` [Teneligliptin hydrobromide] was run?
Its Euclidean distance is 1.21.

`COc1ccc(-c2ccc3c(N4CCOC[C@@H]4C)nc(N4CCOC[C@@H]4C)nc3n2)cc1CO` was tested. Which Euclidean distance did it give?
Its Euclidean distance is 2.55.

How did the Euclidean distance turn out when `CC(C)(C)Cn1c(N)nc2ccc(-c3[nH]c(C(C)(C)C)nc3-c3ccc(F)cc3)nc21` was run?
The Euclidean distance was 4.51.

`CCN1CCN(C(=O)N[C@@H](C(=O)N[C@@H]2C(=O)N3[C@@H]2SC(C)(C)[C@@H]3C(=O)O)c2ccccc2)C(=O)C1=O` [Piperacillin Sodium] was tested. Which Euclidean distance did it give?
Its Euclidean distance is 0.514.

Which Euclidean distance does the source give for `COc1cc(N2CCC(N3CCN(C)CC3)CC2)ccc1Nc1ncc(Cl)c(Nc2ccccc2S(=O)(=O)C(C)C)n1` here?
The Euclidean distance was 1.66.

`OC1CN(CCCOCCc2ccc3sccc3c2)C1` [Edonerpic maleate] was tested. Which Euclidean distance did it give?
Its Euclidean distance is 0.525.

For `c1cc(CN2CCCNCCNCCCNCC2)ccc1CN1CCCNCCNCCCNCC1` [Plerixafor 8HCl (AMD3100 8HCl)], which Euclidean distance is on record?
Its Euclidean distance is 0.69.

`COc1cc(C(=O)OCCCCNC(=N)N)cc(OC)c1O` [Leonurine] was tested. Which Euclidean distance did it give?
The Euclidean distance was 0.641.

`C[C@H](Cn1cnc2c(N)ncnc21)OCP(=O)(O)O` [Tenofovir] was tested. Which Euclidean distance did it give?
The Euclidean distance was 1.26.

Which Euclidean distance does the source give for `NC(=O)[C@@H]1CSSCCC(=O)N[C@@H](CCCCN=C(N)N)C(=O)NCC(=O)N[C@@H](CC(=O)O)C(=O)N[C@@H](Cc2c[nH]c3ccccc23)C(=O)N2CCC[C@H]2C(=O)N1` [Eptifibatide Acetate] here?
The Euclidean distance was 0.664.

With `CC[C@H](NC(=O)[C@H](C)NC)C(=O)N1C[C@@H](O)C[C@H]1Cc1c(-c2[nH]c3cc(F)ccc3c2C[C@@H]2C[C@H](O)CN2C(=O)[C@H](CC)NC(=O)[C@H](C)NC)[nH]c2cc(F)ccc12` [Birinapant] as the compound, how does the Euclidean distance read?
The Euclidean distance was 2.95.

`C[C@]12CC[C@@H]3c4ccc(O)cc4CC[C@H]3[C@@H]1CC[C@@H]2O` [Estradiol] was tested. Which Euclidean distance did it give?
The Euclidean distance was 0.515.

With `CCOC(=O)c1c(N)sc2c1CCN(Cc1ccccc1)C2` [Tinoridine hydrochloride] as the compound, how does the Euclidean distance read?
The Euclidean distance was 0.814.

Which Euclidean distance does the source give for `Nc1nc2[nH]cc(CCc3ccc(C(=O)N[C@@H](CCC(=O)O)C(=O)O)cc3)c2c(=O)[nH]1` [Pemetrexed Disodium Hydrate] here?
Its Euclidean distance is 2.46.

Which Euclidean distance does the source give for `CC[C@]12CCCN3CCc4c(n(c5ccccc45)[C@@](O)(C(=O)OC)C1)[C@@H]32` [Vincamine] here?
The Euclidean distance was 0.91.

Which Euclidean distance does the source give for `O=C(/C=C/c1ccc(O)c(O)c1)c1ccc(O)cc1O` [Butein] here?
Its Euclidean distance is 1.5.

`CC(COc1ccccc1)NC(C)C(O)c1ccc(O)cc1` (centres undefined) [Isoxsuprine hydrochloride] was tested. Which Euclidean distance did it give?
The Euclidean distance was 0.54.

For `Nc1nnc(-c2cccc(Cl)c2Cl)c(N)n1` [Lamotrigine], which Euclidean distance is on record?
The Euclidean distance was 0.712.

How did the Euclidean distance turn out when `O=C(O)c1cccnc1` [Nicotinic Acid] was run?
The Euclidean distance was 1.92.

For `CC(C)(CO)[C@@H](O)C(=O)NCCC(=O)O` [D-Pantothenic acid], which Euclidean distance is on record?
Its Euclidean distance is 0.485.

How did the Euclidean distance turn out when `CC1(C)O[C@@H]2C[C@H]3[C@@H]4C[C@H](F)C5=CC(=O)C=C[C@]5(C)[C@@]4(F)[C@@H](O)C[C@]3(C)[C@]2(C(=O)CO)O1` [Fluocinolone Acetonide] was run?
Its Euclidean distance is 0.86.

`Cc1ccc(C(=O)N(CCCN)[C@@H](c2nc3cc(Cl)ccc3c(=O)n2Cc2ccccc2)C(C)C)cc1` was tested. Which Euclidean distance did it give?
The Euclidean distance was 3.84.

For `OC(CN1CCN(c2cccc(Cl)c2)CC1)C(c1ccccc1)c1ccccc1` (centres undefined), which Euclidean distance is on record?
Its Euclidean distance is 0.858.

For `COc1cc(/C=C/C(=O)O)ccc1O` [Sodium ferulate], which Euclidean distance is on record?
The Euclidean distance was 1.11.

Which Euclidean distance does the source give for `CS(=O)(=O)N1CCc2c(-c3cnc(N)nc3)nc(N3CCOCC3)nc21` here?
The Euclidean distance was 0.817.

With `C=CCc1cccc(/C=N/NC(=O)CN2CCN(Cc3ccccc3)CC2)c1O` as the compound, how does the Euclidean distance read?
Its Euclidean distance is 2.31.

`O=C(NCCCNc1nc(Nc2cccc(NC(=O)N3CCCC3)c2)ncc1I)c1cccs1` was tested. Which Euclidean distance did it give?
Its Euclidean distance is 2.12.

For `N[C@@H]1CCCCN(c2c(F)cc3c(=O)c(C(=O)O)cn(C4CC4)c3c2Cl)C1` [Besifloxacin HCl], which Euclidean distance is on record?
Its Euclidean distance is 0.864.

How did the Euclidean distance turn out when `C=CC(=O)Nc1cc(Nc2nccc(-c3cn(C4CC4)c4ccccc34)n2)c(OC)cc1N(C)CCN(C)C` was run?
Its Euclidean distance is 2.67.
